The record followed here is paper PMC5700166.

Changes are numbered by the printed parent chain.

Assay in all cases: protein-binding microarray (PBM); PBM: ~300 nM protein, 6 mM HEPES pH 7.8, 80 mM KCl, 0.5 mM EDTA, 0.5 mM EGTA, 6% glycerol, 35 ng/ul poly-dIdC, 1% milk, 1 h, room temperature; Ap Aiptasia and Nv Nematostella (sea anemones) / Co Capsaspora / Aq Amphimedon (sponge) / Dm Drosophila / Hu human; RHD is the Rel homology domain; high values mean tight binding
Common to all, as to settings: dsDNA, one strand shown

Test [1] has as its target T1, GST-Ap-NF-kB RHD (Exaiptasia pallida (Aiptasia), UniProt A0A913YAJ5 2-422).
T1 sequence: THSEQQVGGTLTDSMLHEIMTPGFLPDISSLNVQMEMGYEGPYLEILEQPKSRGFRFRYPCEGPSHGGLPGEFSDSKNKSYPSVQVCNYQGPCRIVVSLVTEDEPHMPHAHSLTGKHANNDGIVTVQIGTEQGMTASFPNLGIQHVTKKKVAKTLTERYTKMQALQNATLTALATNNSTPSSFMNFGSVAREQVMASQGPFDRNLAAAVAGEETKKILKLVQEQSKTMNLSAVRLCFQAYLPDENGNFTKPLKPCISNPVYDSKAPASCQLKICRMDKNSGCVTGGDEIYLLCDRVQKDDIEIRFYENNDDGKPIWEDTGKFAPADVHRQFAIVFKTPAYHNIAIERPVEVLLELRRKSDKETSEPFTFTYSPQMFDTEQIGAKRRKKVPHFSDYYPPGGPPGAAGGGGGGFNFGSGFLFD

Test [2] has as its target T2, GST-Nv-NF-kB (Cys allele) (Nematostella vectensis, UniProt E5G601 2-411).
T2 sequence: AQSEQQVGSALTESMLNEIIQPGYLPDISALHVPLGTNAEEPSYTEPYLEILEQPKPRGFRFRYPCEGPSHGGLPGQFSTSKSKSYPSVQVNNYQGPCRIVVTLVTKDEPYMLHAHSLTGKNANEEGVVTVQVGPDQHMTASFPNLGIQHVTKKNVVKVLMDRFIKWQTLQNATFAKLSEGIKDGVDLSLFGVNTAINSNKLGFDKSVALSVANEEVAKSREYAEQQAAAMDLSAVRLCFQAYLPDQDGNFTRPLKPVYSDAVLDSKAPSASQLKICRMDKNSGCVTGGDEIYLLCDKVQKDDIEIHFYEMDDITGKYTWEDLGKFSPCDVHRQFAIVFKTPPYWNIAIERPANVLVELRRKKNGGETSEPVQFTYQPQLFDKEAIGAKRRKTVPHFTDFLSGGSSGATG

Test [3] deals with T3, GST-Nv-NF-kB (Ser allele) (Nematostella vectensis, UniProt A7UNT2 2-411).
T3 sequence: T2 sequence with Q21R, C66S, S207N, E215Q, V217A, E225K, A268E, D399E

Test [4] addresses T4, GST-Co-NF-kB (Capsaspora owczarzaki, UniProt F1ARL5 200-546).
T4 sequence: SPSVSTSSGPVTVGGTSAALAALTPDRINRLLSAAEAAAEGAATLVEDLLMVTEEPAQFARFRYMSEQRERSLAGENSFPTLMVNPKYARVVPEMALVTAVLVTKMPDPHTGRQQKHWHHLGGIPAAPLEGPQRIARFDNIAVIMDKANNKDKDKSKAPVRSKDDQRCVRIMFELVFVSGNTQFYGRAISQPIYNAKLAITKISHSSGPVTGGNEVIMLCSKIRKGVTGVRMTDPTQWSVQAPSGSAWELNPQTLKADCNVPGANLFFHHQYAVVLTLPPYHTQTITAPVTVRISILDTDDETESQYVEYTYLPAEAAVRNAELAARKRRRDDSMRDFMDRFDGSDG

Test [5] deals with T5, GST-Dm-Relish (Drosophila melanogaster, UniProt Q94527 99-473).
T5 sequence: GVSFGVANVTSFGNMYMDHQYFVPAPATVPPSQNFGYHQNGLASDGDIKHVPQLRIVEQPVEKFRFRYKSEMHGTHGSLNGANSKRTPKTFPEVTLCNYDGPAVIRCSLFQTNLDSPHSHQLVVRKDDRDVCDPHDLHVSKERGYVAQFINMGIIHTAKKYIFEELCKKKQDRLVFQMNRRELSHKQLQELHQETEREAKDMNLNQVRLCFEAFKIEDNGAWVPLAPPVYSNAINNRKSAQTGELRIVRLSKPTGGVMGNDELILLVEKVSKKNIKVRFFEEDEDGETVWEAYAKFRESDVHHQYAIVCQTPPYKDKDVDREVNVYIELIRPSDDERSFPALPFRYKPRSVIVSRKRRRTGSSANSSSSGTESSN

Test [6] addresses T6, GST-Aq-NF-kB (Amphimedon queenslandica, UniProt A9Y5G7 2-389).
T6 sequence: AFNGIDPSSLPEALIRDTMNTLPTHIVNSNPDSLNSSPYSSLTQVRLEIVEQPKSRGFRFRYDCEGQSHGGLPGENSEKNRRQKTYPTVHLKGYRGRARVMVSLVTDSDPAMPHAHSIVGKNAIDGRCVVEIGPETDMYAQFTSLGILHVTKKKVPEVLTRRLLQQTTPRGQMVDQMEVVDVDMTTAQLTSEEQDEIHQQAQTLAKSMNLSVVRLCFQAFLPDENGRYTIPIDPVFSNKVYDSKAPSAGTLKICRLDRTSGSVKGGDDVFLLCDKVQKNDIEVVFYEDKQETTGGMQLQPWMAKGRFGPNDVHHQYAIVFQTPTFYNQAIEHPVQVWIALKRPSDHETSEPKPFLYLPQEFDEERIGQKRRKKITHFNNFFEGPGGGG

Test [7] deals with GST-Hu-p50 (Homo sapiens, UniProt P19838 7-356).
Chain of GST-Hu-p50 (P19838 7-356): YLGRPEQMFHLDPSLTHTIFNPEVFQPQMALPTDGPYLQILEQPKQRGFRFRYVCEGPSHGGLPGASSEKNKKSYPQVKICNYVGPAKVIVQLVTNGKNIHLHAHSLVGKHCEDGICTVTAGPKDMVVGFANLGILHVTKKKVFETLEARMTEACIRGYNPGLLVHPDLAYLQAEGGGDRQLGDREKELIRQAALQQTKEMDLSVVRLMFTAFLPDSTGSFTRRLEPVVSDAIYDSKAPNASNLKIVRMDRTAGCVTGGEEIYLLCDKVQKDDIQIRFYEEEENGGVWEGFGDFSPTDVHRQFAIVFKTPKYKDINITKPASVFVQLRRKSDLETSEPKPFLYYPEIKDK

For the sequence “CCGATTAACATCAGGGGGGAACCTGATGTTAATCGGGTCTTGATTCGCTTGACGCTGCTG”, the binding signal in test [1] worked out at 7.52 z-score; in test [2], 5.48 z-score; in test [3], 6.89 z-score; in test [4] it was 8.57 z-score; in test [5] it was 5.48 z-score; in test [6], 6.03 z-score. Moreover, in test [7], the binding signal came out at 6.02 z-score.

As to “CCGATTAACATCAGGGGGAATCATGATGTTAATCGGGTCTTGATTCGCTTGACGCTGCTG”, the binding signal is 8.02 z-score in test [1]; 7.33 z-score in test [2]; 8.26 z-score in test [3]; 8.51 z-score in test [4]; 6.2 z-score in test [5]; 5.7 z-score in test [6]. In test [7], this sequence returned a binding signal of 6.66 z-score.

“CCGATTAACATCAGGGAATCACCTGATGTTAATCGGGTCTTGATTCGCTTGACGCTGCTG”: the binding signal in test [1] amounted to 6.2 z-score; in test [2] it was 6.62 z-score; in test [3], 6.17 z-score; in test [4] it was 2.45 z-score; in test [5], 10.3 z-score; in test [6], 6.99 z-score. The same sequence had a binding signal in test [7] of 5.35 z-score.

As for “CCGATTAACATCAGGGGGTTTTATGATGTTAATCGGGTCTTGATTCGCTTGACGCTGCTG”, the binding signal stood at 9.65 z-score in test [1]; 9.57 z-score in test [2]; 10.2 z-score in test [3]; 3.52 z-score in test [4]; 10 z-score in test [5]; 8.21 z-score in test [6]. This sequence yielded a binding signal in test [7] of 7.82 z-score.

With “CCGATTAACATCACACATCCCCCTGATGTTAATCGGGTCTTGATTCGCTTGACGCTGCTG”, the binding signal is 4.83 z-score in test [1]; 4.4 z-score in test [2]; 5.41 z-score in test [3]; 4.17 z-score in test [4]; 3.19 z-score in test [5]; 3.87 z-score in test [6]. The binding signal in test [7] came to 4.48 z-score.

Consider “CCGATTAACATCAATTCACCCCCTGATGTTAATCGGGTCTTGATTCGCTTGACGCTGCTG”, for which the binding signal in test [1] worked out at 4.01 z-score; in test [2] it was 3.65 z-score; in test [3] it was 4.82 z-score; in test [4] it was 6.74 z-score; in test [5], 3.16 z-score; in test [6], 4.11 z-score. Also, in test [7], the binding signal came out at 4.31 z-score.

With “CCGATTAACATCAGGGGAGGGAATGATGTTAATCGGGTCTTGATTCGCTTGACGCTGCTG”, the binding signal in test [1] is 3.95 z-score; in test [2] it was 5.44 z-score; in test [3], 5.03 z-score; in test [4] it was 5.53 z-score; in test [5], 2.13 z-score; in test [6], 5.17 z-score. In addition, the binding signal in test [7] is 3.3 z-score.

Regarding “CCGATTAACATCAAAATGTCCCCTGATGTTAATCGGGTCTTGATTCGCTTGACGCTGCTG”, the binding signal in test [1] is 6.81 z-score; in test [2] it was 6.47 z-score; in test [3], 7.12 z-score; in test [4], 5.57 z-score; in test [5] it was 6.24 z-score; in test [6], 5.89 z-score. In test [7], the binding signal is 5.58 z-score.

For the sequence “CCGATTAACATCAAAAAATACCCTGATGTTAATCGGGTCTTGATTCGCTTGACGCTGCTG”, the binding signal amounted to 6.17 z-score in test [1]; 9.78 z-score in test [2]; 8.7 z-score in test [3]; 3.1 z-score in test [4]; 8.93 z-score in test [5]; 8.03 z-score in test [6]. The binding signal in test [7] came out at 6.73 z-score.

In the case of “CCGATTAACATCAGAAAATTCCCTGATGTTAATCGGGTCTTGATTCGCTTGACGCTGCTG”, the binding signal in test [1] was 6.03 z-score; in test [2] it was 9.51 z-score; in test [3], 8 z-score; in test [4], 4.76 z-score; in test [5] it was 7.55 z-score; in test [6] it was 7.67 z-score. This sequence also returned a binding signal in test [7] of 6.47 z-score.

Turning to “CCGATTAACATCAAAACTTTCCCTGATGTTAATCGGGTCTTGATTCGCTTGACGCTGCTG”, the binding signal in test [1] was determined as 4.81 z-score; in test [2], 8.68 z-score; in test [3], 8.65 z-score; in test [4], 6.16 z-score; in test [5], 4.08 z-score; in test [6], 7.54 z-score. This sequence also had a binding signal in test [7] of 5.54 z-score.

Turning to “CCGATTAACATCAGGGATTACCCTGATGTTAATCGGGTCTTGATTCGCTTGACGCTGCTG”, the binding signal in test [1] is 8.01 z-score; in test [2] it was 10 z-score; in test [3], 7.06 z-score; in test [4], 2.89 z-score; in test [5] it was 9.47 z-score; in test [6] it was 8.71 z-score. In test [7], this sequence came in with a binding signal of 4.78 z-score.

As for “CCGATTAACATCAGACATTCCCCTGATGTTAATCGGGTCTTGATTCGCTTGACGCTGCTG”, the binding signal in test [1] turned out to be 7.03 z-score; in test [2] it was 8.78 z-score; in test [3], 8.26 z-score; in test [4], 5.38 z-score; in test [5], 4.78 z-score; in test [6], 6.59 z-score. In addition, in test [7], the binding signal worked out at 5.51 z-score.

On to “CCGATTAACATCAAAATTCCCACTGATGTTAATCGGGTCTTGATTCGCTTGACGCTGCTG”, for which the binding signal in test [1] is 3.89 z-score; in test [2], 5.68 z-score; in test [3] it was 5.15 z-score; in test [4], 4.31 z-score; in test [5], 5.55 z-score; in test [6] it was 4.54 z-score. In test [7], this sequence registered a binding signal of 4.27 z-score.

In the case of “CCGATTAACATCAAGGGGGATTCTGATGTTAATCGGGTCTTGATTCGCTTGACGCTGCTG”, the binding signal in test [1] is 9.03 z-score; in test [2], 8.85 z-score; in test [3] it was 10.3 z-score; in test [4], 4.93 z-score; in test [5], 8.21 z-score; in test [6] it was 7.13 z-score. The sequence also gave a binding signal in test [7] of 7.71 z-score.

For “CCGATTAACATCAAGAAATCCCCTGATGTTAATCGGGTCTTGATTCGCTTGACGCTGCTG”, the binding signal in test [1] came out at 9.62 z-score; in test [2] it was 11.5 z-score; in test [3], 12.5 z-score; in test [4], 4.27 z-score; in test [5], 9.61 z-score; in test [6], 7.7 z-score. In test [7], this sequence showed a binding signal of 7.69 z-score.

“CCGATTAACATCAGGGGTATTACTGATGTTAATCGGGTCTTGATTCGCTTGACGCTGCTG”: the binding signal was 4.43 z-score in test [1]; 3.56 z-score in test [2]; 3.14 z-score in test [3]; 3.37 z-score in test [4]; 3.55 z-score in test [5]; 4.5 z-score in test [6]. The sequence further displayed a binding signal in test [7] of 3.9 z-score.

In the case of “CCGATTAACATCAGGGGAAATCATGATGTTAATCGGGTCTTGATTCGCTTGACGCTGCTG”, the binding signal in test [1] came out at 7.92 z-score; in test [2], 8.72 z-score; in test [3], 11.1 z-score; in test [4], 7.67 z-score; in test [5], 5.47 z-score; in test [6] it was 5.97 z-score. For the same sequence, the binding signal in test [7] was found to be 6.18 z-score.

On to “CCGATTAACATCAATTCCCACCCTGATGTTAATCGGGTCTTGATTCGCTTGACGCTGCTG”, for which the binding signal in test [1] is 2.43 z-score; in test [2] it was 2.6 z-score; in test [3], 2.72 z-score; in test [4], 3.21 z-score; in test [5] it was 2.33 z-score; in test [6], 2.03 z-score. The sequence further returned a binding signal in test [7] of 2.02 z-score.
